Screens deposited in PubChem by National Center for Advancing Translational Sciences (NCATS).
Shown are actives, neighbours in structure and some others; about 9.2% of the full set was active somewhere.
FLuc counter – counter-screen for miR-21 project: firefly luciferase inhibitors or activators | 6.9% of 360,000 active | Potency, µM (highest dose often 57.5 µM), for the others: at the top dose activity change, negative = inhibition, actives largely listed as inhibitors | purified FLuc, Km substrates, luminescence inhibition | AID 588342 | P08659;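 further: plate controls were vehicle for no effect and reference inhibitor for full effect; nearly all actives have a fitted effect of over 55% in size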
Target sequence (P08659 whole entry, looked up): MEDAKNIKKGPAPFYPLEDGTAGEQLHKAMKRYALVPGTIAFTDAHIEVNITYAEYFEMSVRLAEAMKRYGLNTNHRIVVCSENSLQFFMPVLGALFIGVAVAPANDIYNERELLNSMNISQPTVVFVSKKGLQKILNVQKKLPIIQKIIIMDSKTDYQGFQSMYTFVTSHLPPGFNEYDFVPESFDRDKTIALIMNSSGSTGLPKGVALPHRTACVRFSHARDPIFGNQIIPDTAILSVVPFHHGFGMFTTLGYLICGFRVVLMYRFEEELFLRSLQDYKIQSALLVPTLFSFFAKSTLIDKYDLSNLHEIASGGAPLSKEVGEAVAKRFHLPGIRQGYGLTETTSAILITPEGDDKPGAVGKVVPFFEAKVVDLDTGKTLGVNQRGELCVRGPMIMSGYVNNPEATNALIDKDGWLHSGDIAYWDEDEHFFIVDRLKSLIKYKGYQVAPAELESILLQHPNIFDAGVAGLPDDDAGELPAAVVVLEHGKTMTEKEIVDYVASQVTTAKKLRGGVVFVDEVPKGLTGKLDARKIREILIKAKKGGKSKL
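Purified P. pyralis luciferase (10nM final) with 10uM D-luciferin and 10uM ATP (Km levels) in 50mM Tris acetate pH 7.5, 10mM Mg acetate, 0.01% Tween-20, 0.05% BSA; qHTS 6-point titration, ~60 µM downward; luminescence read.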
ELG1 repair inh – ELG1-dependent DNA repair inhibition; HEK293T ELG1-luciferase reporter, luminescence, 16 h; DNA damage induced by 5-fluorouridine; Potency, µM (series often up to 46.1 µM), without a hit: at the top dose activity change, negative = inhibition, usual class: inhibitors; 2.3% of 330,000 active; further: on the % scale 0 is the no-effect control and ±100 the full control effect; nearly all actives have a fitted effect of over 55% in size
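Step one: seed 2,000 cells per well. Step two: pin-transfer compound or DMSO alongside 5-fluorouridine. Step three: incubate 16 hr, 37 °C, 5% CO2. Step four: add ONE-Glo, wait 30 min, read luminescence.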
Rab9 promoter act – Rab9 promoter activation. Huh7 Rab9 promoter-luciferase reporter, luminescence, 24 h. Potency, µM (highest dose often 9.22 µM), inactives show at the top dose activation, negative = inhibition, most hits filed as activators. 2.8% of 320,000 active. AID 485297; further: % of control where 0% means no effect; nearly all actives have a fitted effect of over 60% in size
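Rab9 promoter-driven luciferase in stably transfected Huh7 cells; 1500 cells/well rested 2 h, exposed to compound in DMSO for 24 h at 37 °C, 5% CO2. Luminescence read 10 min after adding luciferase reagent at ambient temperature.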
NPC1 promoter act – activators of NPC1 promoter | Huh7 NPC1 promoter luciferase reporter, 24 h | Potency, µM (top dose mostly 9.22 µM), inactives show top-dose activation, most hits filed as activators | 2.4% of 320,000 active | AID 485313; further: % of control where 0% means no effect; nearly all actives have a fitted effect of over 60% in size
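Huh7 cells stably carrying NPC1 promoter–luciferase, plated in Opti-MEM with 10% FBS for 2 h, were exposed to compound in DMSO for 24 h at 37 °C; luciferase reagent was added for 10 min and luminescence read.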
ELG1 genotox – genotoxicity induction in ELG1-luciferase HEK293T cells. 1.3% of 330,000 active. Potency, µM (doses to about 46 µM), inactives show top-dose activity change, positive = activation, actives largely listed as activators. AID 504466. HEK293T ELG1-luciferase reporter, luminescence, 16 h; further: % of control where 0% means no effect; nearly all actives have a fitted effect of over 60% in size
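ELG1-luciferase HEK293T cells, 2,000/well; compound pinned in; 16 hr, 37 °C, 5% CO2; ONE-Glo, 30 min RT; luminescence on CCD imager.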
SMN2 splice enh – SMN2 splice variant enhancement | HEK293 SMN2-luciferase splicing reporter, luminescence, 30-36 h | 2.8% of 210,000 active | Potency, µM (series often up to 46.1 µM), for the others: at the highest dose activity change, positive = activation, actives largely listed as activators; further: % of control where 0% means no effect; nearly all actives have a fitted effect of over 55% in size
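qHTS luciferase splicing reporter: luminescence rises when SMN2 exon 7 is included in transfected HEK293 cells. Compound exposure lasted 30-36 h at 37C, with 4.5 mM final sodium butyrate as control, followed by a ONE-Glo read.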
* = called active by the depositor; ? = inconclusive; . = not tested or not shown; [ ] = dose if it differs, or a comment. The call rests on the fitted dose curve; in most records, active means well fitted curve in the direction sought with a large enough effect; inconclusive means small, poorly fitted or top-dose-only effect, or another doubt; inactive means no such curve, though single readings can be large; an effect the other way counts as inactive or inconclusive. Potency means the concentration at half of the fitted maximal effect.

SMILES	FLuc counter	ELG1 repair inh	Rab9 promoter act	NPC1 promoter act	ELG1 genotox	SMN2 splice enh
Cc1cc(N2CCN(c3cccc(C)c3C)CC2)n2nc(C)c(-c3ccc(Cl)cc3)c2n1	-3%	.	.	.	.	5%
Cc1ccccc1-c1noc(-c2ccc(N3CCCC3)c([N+](=O)[O-])c2)n1	13µM*	.	.	.	.	.
COc1cc(/C=N/NC(=O)c2cccc([N+](=O)[O-])c2)ccc1OCc1ccccc1	10%	?	1%	-2%	-2%	0%
Cc1nc(CC(=O)Nc2ccc(C)c(C)c2)cs1	-12%	.	.	.	.	-3%
S=C(NCc1ccccn1)Nc1ccc(Br)cc1Cl	?	?	3.2µM*	29%	?	11µM*
COc1cc(NC(=O)c2cc([N+](=O)[O-])ccc2NC(=O)CNCc2ccccn2)cc(OC)c1	-1%	6.5µM*	-3%	-3%	-9%	.
CCOC(=O)c1c(-c2ccccc2)nc2cc(C)ccn12	11µM*	?	?	?	13%	25%
COc1ccc(CNC(=O)c2ccc(-c3nc(CSc4ccccc4)c(C)o3)cc2)cc1OC	-2%	.	.	.	.	.
N#Cc1c2ccc([N+](=O)[O-])cc2[n+]([O-])n1-c1ccccc1	.	10µM*	-42%	-34%	?	.
Cc1cc(C(=O)CCC(=O)N2CCN(c3ccccc3)CC2)c(C)s1	-1%	-1%	2%	2%	-2%	.
Cc1oc(-c2ccccc2F)nc1CS(=O)CC(=O)NC(C)C (stereo not given)	-15%	.	.	.	.	5%
COc1ccc(N(C)C(=O)Cc2c(C(=O)O)n(C)c3ccccc23)c(OC)c1	4%	-4%	-8%	2%	0%	.
Cc1cc(C(=O)COc2ccccc2C(N)=O)c(C)n1C1CC1	15µM*	5%	?	33%	5%	-8%
CCOC(=O)c1ccc(NC(=O)c2ccccc2)cc1	-3%[2.3 µM]	?	2.8µM*	2.8µM*	?	10µM*
CN(C)c1ccc(C=Nc2cnn(C)c2C(N)=O)cc1	4.8µM*	?	1%	-4%	?	.
O=C(N/N=C/c1ccc([N+](=O)[O-])o1)c1cc2ccccc2o1	-12%	?	-34%	-10%	-1%	.
CN(C)c1ccc(/C=N/NC(=O)C(=O)/C=C2\NC3(CCCC3)Cc3ccccc32)cc1	-9%	12µM*	11%	-1%	-3%	6%
CNC(=S)Nc1cccc(-c2cnc3ccccc3n2)c1	17µM*	?	?	?	?	.
CC(C)Cc1nn2c(=O)cc(COc3ccc(NC(=O)c4ccco4)cc3)nc2s1	1%	-9%	1%	1%	4%	.
Cc1cc(NC(=O)c2cc(C(C)C)on2)no1	15µM*	?	?	?	?	?
COc1ccc2nc(C)cc(Nc3ccc(N4CCN(C)CC4)cc3)c2c1	-1%	-6%	-25%	-19%	15%	.
Cc1ccc(C)c(N2CCN(C(=O)C34CC5CC(C3)CC(n3nnc(C)n3)(C5)C4)CC2)c1	2%	21µM*	-16%	-13%	-11%	.
Cc1cc(NC(=O)CSc2ncnc3c2cnn3-c2cccc(Cl)c2)no1	-1%	4%	-4%	7%	2%	7%
COc1ccc(C2CC(c3ccccc3)=NN2c2ccc(Cl)c(C(=O)O)c2)cc1 (stereo not given)	21µM*	6%	0%	0%	6%	.
Cc1ccc(CSCC(=O)N2CCN(c3ccccc3)CC2)cc1	-2%	-3%	-2%	-2%	0%	-26%
Nc1sc(-c2ccccc2)cc1C(=O)O	-20%	?	9%	14%	26%	-3%
O=C(COC(=O)c1ccccc1)NC12CC3CC(CC(C3)C1)C2	6.7µM*	24%	0%	-2%	-1%	.
